Among the data in PubChem BioAssay (NCATS) are Potency values, retold here.

Inconclusive results are not listed. Active and inactive are the calls of the source. Calls come from the whole dose curve; as a rule, active = well fitted cell-killing curve with a large enough effect; inconclusive = small, poorly fitted or top-dose-only effect; inactive = no such curve, though single readings can be large or run the other way.
Potency is the fitted concentration of half-maximal effect.

A short description of the experiment: qHTS of pediatric cancer cell lines to identify multiple opportunities for drug repurposing: Primary screen for NB-EBc1 cells (AID 1347095). The note with it: NB-EBc1 neuroblastoma viability, CellTiter-Glo luminescence, 48 h; series mostly up to 46 µM. The method in brief:
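Primary screen of approved and investigational compounds on cells in growth media at 37 degrees C, 5% CO2. MIPE set at 11-point and NPC set at 8-point dilutions; viability scored by ATP-based luminescence at 48 hours.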
(In general: Quantitative high-throughput screening tests each substance at several concentrations.)
`Cc1ccc(CN2CCNCC2)cc1NC(=O)CNc1ccc(F)c(F)c1`: the Potency entry was “inactive”.

Take `O=C(O)[C@H](Cc1c[nH]c2ccccc12)N1C(=O)c2ccccc2C1=O`: the Potency entry is “inactive”.

In the case of `Cc1nc(N)ncc1-c1nc(N2CCOCC2)c2sc(C(C)(C)O)cc2n1`, the Potency was 590 nM (active).

`CC[C@@]1(O)C(=O)OCc2c1cc1n(c2=O)Cc2cc3cc(O)ccc3nc2-1`: the Potency is 11.8 nM (active).

For `COc1ccc2c(c1)CC[C@@H](CN(C)CC(=O)O)[C@H]2c1ccccc1`, the Potency was 662 nM (active).

For the compound `C=CC(=O)N1CCC[C@@H](n2nc(-c3ccc(Oc4ccccc4)cc3)c3c(N)ncnc32)C1`, the Potency is 10500 nM (active).

Turning to `CC(C)c1ccccc1Cc1cc(C(=O)Nc2ccc(S(=O)(=O)c3ccccc3C(C)(C)C)cc2)c(O)c(O)c1O`, the Potency was 2350 nM (active).

In the case of `Cc1cc(Nc2cc(N3CCN(C)CC3)nc(C=Cc3ccccc3)n2)n[nH]1`, the Potency was 4290 nM (active).

Consider `Cc1nc(Nc2n[nH]c3c2CN(C(=O)N[C@H](CN(C)C)c2ccccc2)C3(C)C)c2sccc2n1`, for which the Potency is 10500 nM (active).

In the case of `CC=C1NC(=O)[C@H]2CSSCCC=C[C@H](CC(=O)N[C@H](C(C)C)C(=O)N2)OC(=O)[C@H](C(C)C)NC1=O`, the Potency is 29.6 nM (active).

Turning to `Cn1c(CNc2ccc(C(=N)N)cc2)nc2cc(C(=O)N(CCC(=O)O)c3ccccn3)ccc21`, the Potency entry is “inactive”.

For `Cc1ccc(C(=O)Nc2cccc(C(F)(F)F)c2)cc1-c1ccc2nc(NCCN3CCOCC3)ncc2c1`, the Potency is 3720 nM (active).

Turning to `NC(=O)c1cccc2cn(-c3ccc([C@@H]4CCCNC4)cc3)nc12`, the Potency was 6620 nM (active).

For the compound `Nc1nc(Nc2ccc(S(N)(=O)=O)cc2)nn1C(=O)c1c(F)cccc1F`, the Potency is 5260 nM (active).

Regarding `COc1c(N2C[C@@H]3CCCN[C@H]3C2)c(F)cc2c(=O)c(C(=O)O)cn(C3CC3)c12`, the Potency entry was “inactive”.

As for `COc1ccc(-c2cc3c(C)nc(N)nc3n(C3CCC(OCCO)CC3)c2=O)cn1` (stereo not given), the Potency is 59 nM (active).

As to `O=C(O)CO.[NH2-].[NH2-].[Pt+2]`, the Potency result was “inactive”.

As for `CN1CCN(Cc2ccc(NC(=O)Nc3ccc(Oc4cc(NC(=O)C5CC5)ncn4)cc3)cc2C(F)(F)F)CC1`, the Potency was 935 nM (active).

Consider `COc1ccc(C(=O)CC2(O)C(=O)Nc3c(Cl)ccc(Cl)c32)cc1` (stereo not given), for which the Potency is 418 nM (active).

Take `CC(C)(O)CCc1ccc(OCc2cc(-c3cccc(OC(F)F)c3)c3ncccc3c2)cc1`: the Potency entry is “inactive”.
